Consider 38 molecules from PubChem BioAssay (EPA / NIEHS).

Active and inactive are the calls of the source. Rule for the calls: active = hit-call score of the fitted dose curve at least 0.9, where 1 is the maximum; inactive = score below 0.9.

Chain of Tumor necrosis factor (Homo sapiens) (P01375 whole entry, looked up): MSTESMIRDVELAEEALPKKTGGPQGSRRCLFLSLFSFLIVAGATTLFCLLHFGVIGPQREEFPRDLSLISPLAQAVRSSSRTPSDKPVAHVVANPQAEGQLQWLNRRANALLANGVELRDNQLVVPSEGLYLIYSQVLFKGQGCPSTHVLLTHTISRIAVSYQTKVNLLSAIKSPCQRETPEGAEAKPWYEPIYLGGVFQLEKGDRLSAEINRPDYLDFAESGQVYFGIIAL

Read-out in the assay: Tumor necrosis factor (Homo sapiens) (UniProt P01375)
In words: BSK_BT_xTNFa: BioMAP Diversity Plus: BT Assay for Tumor necrosis factor alpha (TNF-alpha) Biomarker Activity (AID 2284230). As to conditions: primary human B cells with PBMC. As to the method:
BSK_BT is a cell-based, multiplexed-readout assay that uses B cell and peripheral blood mononuclear cells, a human vascular primary cell co-culture, with measurements taken at 24 hours after chemical dosing in a microplate: 96-well plate.BSK_BT_xTNFa is an assay component of the BSK_BT assay. It measures secreted TNF-alpha related to regulation of gene expression using LumineX xMAP technology.Data from the assay component BSK_BT_xTNFa was analyzed at the endpoint, BSK_BT_xTNFa, in the positive analysis fitting direction relative to DMSO as the negative control and baseline of activity. Using a type of cytokine quantitation reporter, gain or loss-of-signal activity can be used to understand protein changes. To generalize the intended target to other relatable targets, this assay endpoint is annotated to the 'cytokine' intended target family, where the subfamily is 'inflammatory factor'.
The levels of cell surface (or secreted, indicated by the prefix "s") biomarker endpoints were measured by ELISA. Overt cytotoxicity to cells in confluent adherent cultures (all systems other than the BT system) was assessed by measuring total protein levels using sulforhodamine B (SRB) staining in parallel cultures at the time of biomarker measurements, indicated as SRB endpoints. For proliferation assays for adherent cell types, individual cell types are cultured at sub-confluence and relative cell numbers quantified by SRB staining at time points optimized for each system (48 h: 3C and CASM3C systems; 72 h: BT and HDF3CGF systems; 96 h: SAg system). SRB was performed by staining cells with 0.1% SRB after fixation with 10% TCA and reading wells at 560 nm.Viability and proliferation of PBMC (T cells) was quantified by Alamar Blue reduction for the SAg and BT systems. For PBMC viability (referred to as PBMC Cytotoxicity within the assay endpoint names), cells were plated (75,000/well in a 96-well plate) and then chemical samples added for 1 h before addition of activators, SEB and TSST-1 (20 ng/mL final concentration each). Cells were incubated for 90 h. Then, Alamar Blue (20 uL/well) (Invitrogen, Cat DAL1100) was added for 6 h, and the plates were read with a fluorescence microplate reader at 546/580 nm (excitation/emission). For PBMC proliferation, cells were plated and activated as above but incubated for only 16 h prior to addition of Alamar Blue. Plates were read after 6 h.
On to `CC=Cc1ccc(OCC)c(O)c1`, for which the outcome was inactive. Same read-out and setting: for `CCCCCCCCCCCCCCCC(=O)OC/C=C(C)/C=C/C=C(C)/C=C/C1=C(C)CCCC1(C)C` the value was “inactive”; for `C1=CC2C3C=CC(C3)C2C1` (stereo not drawn), “inactive”. Regarding `O=C1OC2(c3ccccc31)c1ccc(O)c(Br)c1Oc1c2ccc(O)c1Br`, the result was inactive. Same read-out and setting: next, `CN(c1nccc(=O)[nH]1)C1CCN(c2nc3ccccc3n2Cc2ccc(F)cc2)CC1`: “inactive”; `O=C1OC[C@H](Cc2cccc(O)c2)[C@H]1Cc1cccc(O)c1`: “inactive”; `IC(I)I`: “inactive”. Same read-out and setting: for `CC1(C)C2=CCCC(C)(C)[C@]23CC[C@H]1C3` the value was “inactive”; for `CSCCC=O`, “inactive”. `Oc1c(Cl)cc(Cl)c(Cl)c1Cc1c(O)c(Cl)cc(Cl)c1Cl`: the AC50 (in general, the midpoint of the concentration-response curve, whichever way the signal moves) is 15.2 µM (active). Take `C=C(C)C(=O)OCCOCCOCCOC(=O)C(=C)C`: the result was inactive. On to `CN(C)C(=O)Nc1ccc(Oc2ccc(Cl)cc2)cc1`, for which the result was inactive. For the molecule `COc1cc(Cl)c(OC)cc1N`, the outcome was inactive. Same read-out and setting: next, `c1ccc2cc(Nc3ccc(Nc4ccc5ccccc5c4)cc3)ccc2c1`: “inactive”.

As to `CCCCN(CCCC)C(=O)N(CCCC)CCCC`, the AC50 was 30.3 µM (active). Take `c1ccc(Oc2ccccc2)cc1`: the result was inactive.

As for `CC(=O)C1(C)CC2=C(CCCC2(C)C)CC1C` (stereo not drawn), the AC50 is 30.3 µM (active). For `CC(C=O)Cc1ccc(C(C)(C)C)cc1` (stereo not drawn), the outcome was inactive. Still for that read-out and setting: for `CCN(CC)C(=O)N(CC)CC` the value was “inactive”. As to `C=C(C)C(=O)OCC(CC)(COC(=O)C(=C)C)COC(=O)C(=C)C`, the AC50 is 19.7 µM (active). Same read-out and setting: for `CC(C)(C)CC(C)(C)c1ccc(OCCOCC[N+](C)(C)Cc2ccccc2)cc1` the value was 5 µM (active). For `c1ccc(CCc2ccccc2)cc1`, the outcome was inactive. The same measure, in the same setting: for `CC(C)(N=C=O)c1cccc(C(C)(C)N=C=O)c1` the value was “inactive”; for `CCCCOC(=O)CCCCCCCC(=O)OCCCC`, “inactive”; for `CS(=O)(=O)c1ccc(C2=C(c3ccccc3)C(=O)OC2)cc1`, “inactive”.

Consider `COc1ccc(CCN2CCC(Nc3nc4ccccc4n3Cc3ccc(F)cc3)CC2)cc1`, for which the AC50 was 7.19 µM (active). On the same count and under the same terms, for `CN(C)C(=S)SC(=S)N(C)C` the value was 0.504 µM (active); for `CC(=O)Nc1ccc(C(=O)CCl)cc1`, 8.47 µM (active). With `C=C(C)C(=O)OCCOCCOCCOCCOC(=O)C(=C)C`, the outcome was inactive. For the molecule `CCC(C)c1cc([N+](=O)[O-])cc([N+](=O)[O-])c1OC(=O)OC(C)C` (stereo not drawn), the AC50 is 33.5 µM (active). For `C[C@@H]1CCN(C(=O)[C@H](CCCN=C(N)N)NS(=O)(=O)c2cccc3c2NC[C@H](C)C3)[C@@H](C(=O)O)C1`, the outcome was inactive. On to `O=C1c2ccccc2C(=O)c2c(O)ccc(O)c21`, for which the AC50 was 11 µM (active). Consider `CC(=O)c1c(C)c([N+](=O)[O-])c(C(C)(C)C)c([N+](=O)[O-])c1C`, for which the outcome was inactive.

With `COc1ccc(OC)c(N=Nc2c(O)ccc3ccccc23)c1`, the outcome was inactive. The same measure, in the same setting: for `Cc1cc(CCC(=O)OCCOCCOCCOC(=O)CCc2cc(C)c(O)c(C(C)(C)C)c2)cc(C(C)(C)C)c1O` the value was “inactive”; for `Clc1cc(Cl)c(-c2c(Cl)c(Cl)cc(Cl)c2Cl)cc1Cl`, “inactive”; for `C=C(C)[C@H]1CC=C(C)C(=O)C1`, “inactive”.

Turning to `CCCCCC(C=O)=Cc1ccccc1`, the result was inactive.
